Read-out in test [1]: Transforming Growth Factor (TGFB1), TGFB1 (gene 7040)
The test can be described thus: LTEA_HepaRG_TGFB1: Life Technologies and Expression Analysis (LTEA) Assay for Transforming Growth Factor (TGFB1) Transporter using HepaRG (AID 2283533; active = hit-call score of the fitted dose curve at least 0.9, where 1 is the maximum; inactive = score below 0.9). To be noted: mRNA level, 48 h; actives raise or lower the signal. An outline of the steps:
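Differentiated human HepaRG cells in serum-free induction medium were exposed in duplicate for 48 h to eight concentrations (top 100 uM, half-log steps, 0.5% DMSO). TGFB1 mRNA was quantified by qRT-PCR, normalized to ACTB, GAPDH, POLR2A, and fitted bidirectionally against DMSO.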

Read-out in test [2]: TIMP1, TIMP1 (gene 7076)
The test can be described thus: LTEA_HepaRG_TIMP1: Life Technologies and Expression Analysis (LTEA) Assay for TIMP1 using HepaRG (AID 2283534; active = hit-call score of the fitted dose curve at least 0.9, where 1 is the maximum; inactive = score below 0.9). To be noted: mRNA level, 48 h; actives raise or lower the signal. The method, boiled down: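 Differentiated human HepaRG cells in serum-free induction medium were exposed 48 h to chemicals (8 half-log concentrations, top 100 uM, 0.5% DMSO). TIMP1 mRNA was quantified by TaqMan qRT-PCR, normalized to ACTB/GAPDH/POLR2A; bidirectional fit versus DMSO.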

Read-out in test [3]: Tumor necrosis factor receptor 1 (TNFRSF1A), TNFRSF1A (gene 7132)
The test can be described thus: LTEA_HepaRG_TNFRSF1A: Life Technologies and Expression Analysis (LTEA) Assay for Tumor necrosis factor receptor 1 (TNFRSF1A) using HepaRG (AID 2283535; active = hit-call score of the fitted dose curve at least 0.9, where 1 is the maximum; inactive = score below 0.9). The following applies: mRNA level, 48 h; actives raise or lower the signal. An outline of the steps:
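Differentiated human HepaRG cells were exposed in duplicate for 48 h in serum-free induction medium to eight concentrations (top 100 uM, half-log steps, 0.5% DMSO). TNFRSF1A mRNA was quantified by qRT-PCR, normalized to ACTB, GAPDH and POLR2A, then fitted bidirectionally against DMSO.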

Read-out in test [4]: Thyroid Hormone Responsive (THRSP), THRSP (gene 7069)
The test can be described thus: LTEA_HepaRG_THRSP: Life Technologies and Expression Analysis (LTEA) Assay for Thyroid Hormone Responsive (THRSP) using HepaRG (AID 2283536; active = hit-call score of the fitted dose curve at least 0.9, where 1 is the maximum; inactive = score below 0.9). To be noted: mRNA level, 48 h; actives raise or lower the signal. An outline of the steps:
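THRSP transcript quantified by Fluidigm qRT-PCR against three housekeeping genes after 48 h chemical exposure of HepaRG cells in serum-free induction medium; eight-point half-log series, top 100 uM, 0.5% DMSO vehicle, duplicate wells.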

Read-out in test [5]: Cellular tumor antigen p53 (Homo sapiens) (UniProt P04637)
The test can be described thus: LTEA_HepaRG_TP53: Life Technologies and Expression Analysis (LTEA) Assay for Tumor Protein P53 (TP53) using HepaRG (AID 2283537; active = hit-call score of the fitted dose curve at least 0.9, where 1 is the maximum; inactive = score below 0.9). The following applies: mRNA level, 48 h; actives raise or lower the signal. An outline of the steps: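 Differentiated HepaRG cells in serum-free induction medium exposed 48 h in duplicate to 8 half-log concentrations, top 100 uM, 0.5% DMSO. TP53 mRNA by TaqMan qRT-PCR (Fluidigm), normalized to ACTB, GAPDH, POLR2A; fitted bidirectionally versus DMSO.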

Read-out in test [6]: UDP glucuronosyltransferase (UGT1A1), UGT1A1 (gene 54658)
The test can be described thus: LTEA_HepaRG_UGT1A1: Life Technologies and Expression Analysis (LTEA) Assay for UDP glucuronosyltransferase (UGT1A1) using HepaRG (AID 2283538; active = hit-call score of the fitted dose curve at least 0.9, where 1 is the maximum; inactive = score below 0.9). The following applies: mRNA level, 48 h; actives raise or lower the signal. An outline of the steps:
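UGT1A1 transcript level, measured by qRT-PCR with three housekeeping genes for normalization, after 48 h treatment of human HepaRG cells (0.5% DMSO, duplicates, up to 100 uM, half-log steps, 8 points). Curves fit both directions against DMSO baseline.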

Read-out in test [7]: UDP glucuronosyltransferase (UGT1A6), UGT1A6 (gene 54578)
The test can be described thus: LTEA_HepaRG_UGT1A6: Life Technologies and Expression Analysis (LTEA) Assay for UDP glucuronosyltransferase (UGT1A6) using HepaRG (AID 2283539; active = hit-call score of the fitted dose curve at least 0.9, where 1 is the maximum; inactive = score below 0.9). To be noted: mRNA level, 48 h; actives raise or lower the signal. The method, boiled down:
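Human HepaRG cells were dosed for 48 h in serum-free induction medium with 0.5% DMSO vehicle, eight-point half-log series from 100 uM, in duplicate. UGT1A6 mRNA was measured by qRT-PCR, normalized to ACTB, GAPDH, POLR2A, and fitted bidirectionally against DMSO.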

Read-out in test [8]: X-box binding protein 1 (XBP1), XBP1 (gene 7494)
The test can be described thus: LTEA_HepaRG_XBP1: Life Technologies and Expression Analysis (LTEA) Assay for X-box binding protein 1 (XBP1) using HepaRG (AID 2283540; active = hit-call score of the fitted dose curve at least 0.9, where 1 is the maximum; inactive = score below 0.9). To be noted: mRNA level, 48 h; actives raise or lower the signal. The method, boiled down: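 Differentiated human HepaRG cells in serum-free induction medium were exposed in duplicate for 48 h to eight half-log concentrations up to 100 uM in 0.5% DMSO. XBP1 mRNA was quantified by qRT-PCR, normalised to ACTB, GAPDH and POLR2A, with bidirectional fitting against DMSO.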

Test [9] is described as follows: LTEA_HepaRG_LDH_cytotoxicity: Cytotoxicity Assessment in the Life Technologies and Expression Analysis (LTEA) Assay (AID 2283563).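 For AC50: LDH activity released into spent culture medium as a marker of cell death.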 The method, boiled down:
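Differentiated human HepaRG cells, plated 48 h beforehand, were switched to serum-free induction medium and exposed for 48 h to eight half-log concentrations (top 100 uM) in 0.5% DMSO. LDH was measured in spent medium; activity was fitted relative to DMSO vehicle.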

A short description of test [10]: TOX21_p53_BLA_p2_viability: Viability Assessment in the Tox21 HCT-116 p53 Agonism Beta-lactamase Assay, Phase 2 (AID 2283591).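 Note: compound exposure lasted 16 h at 37 °C; actives lower the ATP signal meaning cytotoxicity.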 An outline of the steps: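 Cytotoxicity readout: CellTiter-Glo ATP luminescence, 30 min at room temperature, after the beta-lactamase read. Cells were HCT116 exposed 16 h at 37C to compounds pin-transferred at 217-fold dilution from DMSO stocks.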

The nature of test [11]: TOX21_p53_BLA_p3_viability: Viability Assessment in the Tox21 HCT-116 p53 Agonism Beta-lactamase Assay, Phase 3 (AID 2283593).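 Note: cells exposed to compound for 16 h before reading.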 The method, boiled down:
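Cellular ATP was quantified by CellTiter-Glo luminescence, read after 30 min at room temperature. Beforehand, HCT116 cells (4000/well) received compound 5 h post-seeding, 217-fold diluted from DMSO, then incubated 16 h at 37C.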

Test [12] concerns the target Cellular tumor antigen p53 (Homo sapiens) (UniProt P04637). The test can be described thus: TOX21_p53_BLA_p3_ratio: Tox21 HCT-116 p53 Agonism Beta-lactamase Assay, Ratio, Phase 3 (AID 2283596). The method, boiled down:
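Cells were seeded at 4000/well, rested 5 h at 37C, then dosed with DMSO compound solutions (217-fold dilution) for 16 h. CCF4-AM substrate was loaded for 2 h at room temperature, and the 460/530 nm emission ratio was fitted for gain of signal versus DMSO.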

Test [13] can be described thus: TOX21_p53_BLA_p4_viability: Viability Assessment in the Tox21 HCT-116 p53 Agonism Beta-lactamase Assay, Phase 4 (AID 2283597).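 Note: hits lower the luminescence signal meaning cytotoxicity.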 An outline of the steps: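 Cytotoxicity was inferred from loss of CellTiter-Glo luminescence. HCT116 cells had been dosed with compounds after 5 h plating, incubated 16 h at 37C and 5% CO2, and exposed to the CCF4-AM substrate for 2 h.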

Test [14] addresses Cellular tumor antigen p53 (Homo sapiens) (UniProt P04637). The test can be described thus: TOX21_p53_BLA_p5_ratio: Tox21 HCT-116 p53 Agonism Beta-lactamase Assay, Ratio, Phase 5 (AID 2283599). The method, boiled down:
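Beta-lactamase reporter ratio (blue 460 nm over green 530 nm, 405 nm excitation) after 2 h CCF4-AM loading, in HCT-116 cells exposed 16 h at 37 C to compounds pinned at 217-fold dilution. Increases relative to DMSO baseline scored.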

For test [15] the target is unchanged. The test can be described thus: TOX21_p53_BLA_p4_ratio: Tox21 HCT-116 p53 Agonism Beta-lactamase Assay, Ratio, Phase 4 (AID 2283601). An outline of the steps: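 Signal is the blue/green (460nm/530nm) ratio of cleaved versus uncleaved CCF4-AM substrate, read after 2 h substrate loading. Cells were HCT116 carrying the p53-responsive beta-lactamase reporter, dosed 16 h at 37C, 5% CO2; CellTiter-Glo measured in parallel.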

Test [16] in a line: Tanguay_ZF_120hpf_MORT_legacy: (Legacy) Oregon State University Tanguay Lab 120 Hour Post-fertilization zebrafish Assay for Mortality (AID 2283633). An outline of the steps: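 Dechorionated Tropical 5D wild-type zebrafish embryos, one per well from 6 hpf, were statically exposed at 28C in the dark until 120 hpf (0.64% DMSO final). Mortality was scored as present/absent by brightfield microscopy, fitted positively versus DMSO.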

Test [17] is described as follows: Tanguay_ZF_120hpf_YSE_legacy: (Legacy) Oregon State University Tanguay Lab 120 Hour Post-fertilization zebrafish Assay for Yolk Sac Edema (AID 2283634). An outline of the steps: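 Tropical 5D wild-type embryos, dechorionated with pronase at 4 hpf, were exposed singly from 6 hpf to 120 hpf under static, sealed, dark conditions at 28C with 0.64% DMSO final. Yolk sac edema was scored present/absent by brightfield microscopy.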

Test [18] deals with Cellular tumor antigen p53 (Homo sapiens) (UniProt P04637). The test can be described thus: TOX21_p53_BLA_p2_ratio: Tox21 HCT-116 p53 Agonism Beta-lactamase Assay, Ratio, Phase 2 (AID 2283592). The method, boiled down: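 Ratio endpoint: beta-lactamase cleavage of CCF4-AM, blue (460 nm) over green (530 nm). HCT116 reporter line; 16 h treatment, 37C; substrate 2 h RT.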
Chain of Cellular tumor antigen p53 (Homo sapiens) (P04637 whole entry, looked up): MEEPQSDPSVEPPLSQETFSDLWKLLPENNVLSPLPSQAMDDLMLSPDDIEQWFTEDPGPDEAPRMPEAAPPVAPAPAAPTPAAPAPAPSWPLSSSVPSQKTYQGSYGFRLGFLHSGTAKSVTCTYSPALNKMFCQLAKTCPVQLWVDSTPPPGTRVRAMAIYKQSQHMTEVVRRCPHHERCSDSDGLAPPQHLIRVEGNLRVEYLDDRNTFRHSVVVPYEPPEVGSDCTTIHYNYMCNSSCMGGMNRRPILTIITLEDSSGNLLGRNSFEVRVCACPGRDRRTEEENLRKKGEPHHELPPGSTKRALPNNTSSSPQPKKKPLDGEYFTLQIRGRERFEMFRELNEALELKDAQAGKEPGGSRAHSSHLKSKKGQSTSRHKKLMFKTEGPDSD
Test [19] is described as follows: TOX21_p53_BLA_p5_viability: Viability Assessment in the Tox21 HCT-116 p53 Agonism Beta-lactamase Assay, Phase 5 (AID 2283600). An outline of the steps:
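Luciferase-coupled ATP quantitation of cells treated for 16 h (37C, 5% CO2) with test chemicals delivered in DMSO via a 217-fold dilution; 4000 cells/well; reagent incubated 30 min at room temperature before luminescence reading.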

Test [20] is described as follows: ATG_XTT_Cytotoxicity: Cytotoxicity Assessment in the Attagene TRANS-FACTORIAL HepG2 Assay (AID 2283584). An outline of the steps: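 HepG2 human liver cells, transiently transfected with multiple GAL4-UAS reporter units, were dosed and read at 24 h by XTT as cell number. Loss of signal was fitted relative to DMSO negative control baseline.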

Where “and” joins values, the source holds several entries; their conditions need not be identical. Identical values can stand only once. Records with an inconclusive call do not appear. The source holds several records for some structures; these can differ, active in one and inactive in another. Calls of active or inactive are those of the source. Rule for the calls, unless noted: active = hit-call score of the fitted dose curve at least 0.9, where 1 is the maximum; inconclusive = response in the unintended direction; inactive = score below 0.9.

Turning to `CCN(CC)C(=O)SCc1ccc(Cl)cc1`, the call in test [1], in [2], in test [3], in test [4], in test [5] and in test [6] was inactive. In addition, the molecule was called inactive in test [7], in test [8], in [9], in test [10], in test [11] and in test [12]. Further, the molecule was called inactive in [13], in test [14], in [15], in [16] and in test [17].

As for `CC1(c2ccc(Oc3ccccc3)cc2)OC(=O)N(Nc2ccccc2)C1=O` (configuration not stated), the call in [1], in test [2], in test [3], in test [6], in test [8] and in test [10] was inactive. Moreover, the result in [11], in test [12], in [19], in test [16] and in test [17] was inactive. The AC50 was 24.1 µM (active) in [4]; 12.9 µM (active) in test [5]; 50.2 µM (active) in test [9]; 16.9 µM (active) in test [18]; 19.5 µM (active) in test [13]; 46.4 µM (active) in [14]. For the same molecule, the AC50 in test [15] is 51.2 µM (active).

As to `CCOCN(C(=O)CCl)c1c(C)cccc1CC`, the molecule was classed as inactive in [1], in test [2], in test [3], in test [5], in test [6] and in test [7]. Besides, the result in test [8], in test [20], in [18], in test [12], in test [13] and in [14] was inactive. Besides, the outcome in [15] and in test [16] was inactive. Besides, the AC50 in [4] was 9.92 µM (active); in test [9] it was 76 µM (active).

For the molecule `O=C1c2ccccc2C(=O)N1SC(Cl)(Cl)Cl`, the call in test [1], in [2], in test [3], in [4], in [5] and in [6] was inactive. The call in test [7], in test [8], in test [9], in test [10], in test [11] and in test [13] was inactive. Moreover, the outcome in test [16] and in test [17] was inactive. The AC50 was 7.1 µM (active) and 14.8 µM (active) in test [18]; 6.49 µM (active) and 23.1 µM (active) in test [12]; 14.1 µM (active) and 12.9 µM (active) in [14]; 13.5 µM (active) and 22.1 µM (active) in test [15].

`CCCN(CCOc1c(Cl)cc(Cl)cc1Cl)C(=O)n1ccnc1`: the AC50 is 27.6 µM (active) in [1]; 3.79 µM (active) in test [4]; 17.6 µM (active) in test [5]; 73.7 µM (active) in test [6]; 72.5 µM (active) in test [7]; 78.8 µM (active) in [8]. Further, the AC50 was 36 µM (active) in test [9]; 86.1 µM (active) in test [18]; 75 µM (active) in test [12]; 75.3 µM (active) in test [14]; 74.6 µM (active) in [15]. Further, the outcome in test [2], in test [3], in test [20], in [10], in test [11] and in [12] was inactive. For the same molecule, the outcome in test [13], in [14], in test [19], in test [15], in [16] and in [17] was inactive.

These data come from PubChem BioAssay (EPA / NIEHS).
